This note sets out measurements from PubChem BioAssay (NCATS).

Results filed as inconclusive are left out. A number with no mark means an inactive call. The source made the active and inactive calls. The call rests on the fitted dose curve.
Potency means the concentration at half of the fitted maximal effect.

The nature of this experiment: S16 Schwann cell PMP22 intronic element beta-lactamase assay (AID 624044). Further: nearly all actives have a fitted effect of over 15% in size. Conditions: S16 rat Schwann cells, PMP22 element beta-lactamase FRET, 24 h; series mostly up to 38.3 µM; ratio activity, negative = inhibition: at the top concentration. From the text:
Description: Charcot-Marie-Tooth-Association [CMTA] National Center for Advancing Translational Sciences [NCATS] Charcot-Marie-Tooth (CMT) disease was first characterized by Jean-Martin Charcot and Pierre Marie in France and, independently, by Howard Henry Tooth in England in 1886. CMT is one of the most common inherited neurological diseases, affecting approximately 1 in 2,500 Americans. […] The most prevalent type of CMT is known as CMT1A and caused by a duplication of the PMP22 gene which leads to over-expression of this protein. PMP22 is a glycosylated intrinsic membrane protein accounting for 2-5% of the myelin protein content, and its over-expression results in demyelination and subsequently axonal loss. A pair of cellular transcription-based assays was developed in the S16 rat Schwann cell lines (Hai, M., et al., 2002) stably transfected with orthogonal reporters - firefly luciferase (Fluc) and beta-lactamase (beta-Lac) - whose expression is driven by an intronic regulatory element of the PMP22 gene (Jones, E.A., et al., 2011) to recapitulate endogenous expression of PMP22. The current assay employs Blac as a reporter of PMP22 expression. A comprehensive library of approved drugs, the NCGC Pharmaceutical Collection (Huang, R., et al., 2011), was screened in the cross-validating platform of the orthogonal reporter assays to identify drug modulators inhibitory towards PMP22 expression. A set of counter-screens was devised to address non-specific activity of the library. An ATP-dependent CellTiter-Glo assay (developed by Promega Corp) was utilized to control cell viability. In addition, biochemical Fluc enzyme assay was performed to assess direct inhibition of the Fluc enzymatic activity. References Hai, M., Muja, N., DeVries, G.H., Quarles, R.H. and Patel, P.I. Comparative analysis of Schwann cell lines as model systems for myelin gene transcription studies. J Neurosci Res, 2002. 69(4): pp 497-508 Huang, R., Southall, N., Wang, Y., Yasgar A., Shinn P., Jadhav, A. , Nguyen, D.-T. and Austin, C.P., The NCGC pharmaceutical collection: a comprehensive resource of clinically approved drugs enabling repurposing and chemical genomics. Sci Transl Med, 2011. 3(80): p. 80ps16.
S16 Schwann cell PMP22 intronic element beta-lactamase assay The beta-Lac-expressing S16 cells were seeded in black clear-bottom 1536 well plates at between 500-750 cells/6uL in DMEM medium containing 10% FBS, w/o phenol red. After overnight incubation at 37 degree Celsius/5% C02, 23 nL of compounds or DMSO were delivered to each well using a pin tool, followed by 24h-incubation at 37 degree Celsius/5% C02. Then one microl of LiveBLAzer FRET B/G detection mix (Invitrogen) was added to each well. An EnVision plate reader (PerkinElmer) was used to detect the dual beta-Lac output composed of fluorescence at 460nm for beta-Lac expression and FRET at 535nm for cell viability. The % signal at 535 nm was scaled to a full range of DMSO and zero and then normalized using the maximum response observed in the screen as 100% activity. The % signal at 460nm was normalized to the average readings of potassium clavulanate (a positive control) - treated cells relative to DMSO-treated cells (0% Activity). The concentration-effect curves were then classified based on curve quality (r2), response magnitude and degree of measured activity.
With `c1ccc2sc(SNC3CCCCC3)nc2c1`, the “ratio activity, negative = inhibition” value was 4.96%.

Take `C[N+]1(C)C2CCC1CC(OC(=O)c1c[nH]c3ccccc13)C2` (stereo not given): the “ratio activity, negative = inhibition” value is 2.48%.

Take `c1ccc(C2(N3CCCC3)CCCCC2)cc1`: the “ratio activity, negative = inhibition” value is 9.74%.

Take `c1ccc2cc(CC3=NCCN3)ccc2c1`: the “ratio activity, negative = inhibition” value is 2.09%.

Turning to `O=C(NC(=O)c1c(F)cccc1F)Nc1ccc(Cl)c(Oc2ncc(C(F)(F)F)cc2Cl)c1`, the “ratio activity, negative = inhibition” value was 1.64%.

On to `O[C@H]1[C@H]2[C@H](O)CCCN2C[C@H]1O`, for which the “ratio activity, negative = inhibition” value was 1.01%.

Consider `[Cl-].[Cl-].[Hg+2]`, for which the Potency was 3.16 µM (active).

`O=C(O)C(Cl)(Cl)Cl`: the “ratio activity, negative = inhibition” value was 1.36%.

Regarding `O=C(CS(=O)C(c1ccccc1)c1ccccc1)NO` (stereo not given), the “ratio activity, negative = inhibition” value is -8.63%.

As for `C=CCN(C1=NCCN1)c1c(Cl)cccc1Cl`, the “ratio activity, negative = inhibition” value was -3.1%.

Consider `O=c1[nH]c(=O)n(Cl)c(=O)n1Cl`, for which the “ratio activity, negative = inhibition” value was 16.1%.

In the case of `COc1ccc2c3c1O[C@H]1C(=O)CC[C@H]4[C@@H](C2)N(C)CC[C@]314`, the “ratio activity, negative = inhibition” value is 3.42%.

`CCNC(C)Cc1cccc(C(F)(F)F)c1` (stereo not given): the “ratio activity, negative = inhibition” value was -3.91%.

As for `ClCC1CO1` (stereo not given), the “ratio activity, negative = inhibition” value was 0.253%.

As to `CN1c2ccccc2C(NCCCCCCC(=O)O)c2ccc(Cl)cc2S1(=O)=O` (stereo not given), the “ratio activity, negative = inhibition” value was 1.1%.

For `CNC(=O)OCC[N+](C)(C)C`, the “ratio activity, negative = inhibition” value is 4.15%.

Take `Clc1ccc(Cl)cc1`: the “ratio activity, negative = inhibition” value was -0.841%.

Regarding `O=C/C=C/c1ccccc1`, the “ratio activity, negative = inhibition” value is 2.65%.

In the case of `c1cc2c(c(NC3=NCCN3)c1)CCCC2`, the “ratio activity, negative = inhibition” value is 0.177%.

In the case of `N#CC1(N2CCCCC2)CCCCC1`, the “ratio activity, negative = inhibition” value is -13.1%.

`F/C(COc1ccc2c(c1)[nH]c1ccccc12)=C1/CN2CCC1CC2`: the “ratio activity, negative = inhibition” value is -9.99%.

Turning to `CC(C)CCON=O`, the “ratio activity, negative = inhibition” value is -4.68%.

Consider `CC(=O)OC1CN2CCC1CC2` (stereo not given), for which the “ratio activity, negative = inhibition” value was 2.64%.

For `CCC1(C)CC(=O)NC(=O)C1`, the “ratio activity, negative = inhibition” value was 9.7% [at 17.1 µM].

Regarding `CNC1(c2ccccc2Cl)CCCCC1=O` (stereo not given), the Potency entry is “inactive”.

As for `CN1CCCC(=C(c2cccs2)c2cccs2)C1`, the “ratio activity, negative = inhibition” value is -4.04%.

With `O=CC=O`, the “ratio activity, negative = inhibition” value is -2.95%.

On to `O=c1c2ccccc2[se]n1-c1ccccc1`, for which the “ratio activity, negative = inhibition” value was 0.697%.

In the case of `Oc1cc(Cl)c(Cl)cc1Cl`, the “ratio activity, negative = inhibition” value is 4.34%.

`Oc1cccc[c]1[Hg][Cl]`: the Potency was 4.46 µM (active).

In the case of `Clc1ccccc1Cl`, the “ratio activity, negative = inhibition” value was -3.6%.

Regarding `[O]=[Cr](=[O])([OH])[O][Cr](=[O])(=[O])[OH]`, the Potency result is “inactive”.

For `CC1CCC(C(C)C)C(OC(=O)c2ccccc2N)C1` (stereo not given), the “ratio activity, negative = inhibition” value was -3.89%.

On to `[O]=[Cd]`, for which the “ratio activity, negative = inhibition” value was 6.21%.

In the case of `CNC(=O)Oc1ccccc1C(=O)Nc1ccccc1`, the “ratio activity, negative = inhibition” value was 0.873%.

As for `CC(=O)O[C@H]1CC[C@H]2[C@@H]3CCC4=CC(=O)CCC4=C3C=C[C@]12C`, the “ratio activity, negative = inhibition” value is 3.36%.

For `CCCCCCCCOC(=O)c1ccccc1C(=O)OCCCCCCCC`, the “ratio activity, negative = inhibition” value is -0.531%.

As to `CC(N)Cc1ccc(O)cc1` (stereo not given), the “ratio activity, negative = inhibition” value is 2.65%.

For the compound `CCCC(C)(COC(N)=O)COC(=O)NC1CC1` (stereo not given), the “ratio activity, negative = inhibition” value was 5.26%.

Turning to `C[C@]12CCC(=O)C[C@@H]1CC[C@@H]1[C@@H]2CC[C@]2(C)[C@@H](O)CC[C@@H]12`, the “ratio activity, negative = inhibition” value was -12.1%.
